From PubChem
CHX counter = counter-screen hit for Shiga toxin inhibitors, cycloheximide; cell reporter, cycloheximide protein synthesis inhibition counterscreen; max response, %; 300,000 compounds, 12% hits; in the data active = max response mostly above about 13%, no sharp cut-off; inactive = mostly below about 14%; also: read at 38.3 µM for the half of the compounds with a filed dose
RE007 growth inh = less growth of the S. pombe RE007 Vpr strain. 360,000 compounds, 0.21% hits. Potency, µM (series often up to 92.2 µM), hits mostly inhibitors. S. pombe RE007 Vpr strain, BacTiter-Glo ATP luminescence, 24 h; active = well fitted falling curve with a large enough effect; inconclusive = small, poorly fitted or top-dose-only effect; inactive = no such curve, though single readings can be large or run the other way; also: nearly all actives have a fitted effect of over 50% in size
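Fission yeast strain RE007, carrying one chromosomally integrated HIV-1 vpr copy, was seeded at OD 0.01 in PMG+AL medium with 23 nL pinned compound. After 24 h at 30 °C and 99% humidity, viability was read by BacTiter-Glo luminescence.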
Giardia FBPA inh = blocks Giardia fructose-bisphosphate aldolase activity | 290,000 compounds, 0.71% hits | AID 2451 | purified Giardia FBPA | Potency, µM (titrated, usually from 59.6 µM), hits mostly inhibitors | A8B2U2; also: nearly all actives have a fitted effect of over 55% in size
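Giardia FBPA (40 nM reagent) was preincubated 10 min at RT with compound (up to 57.5 uM final), then substrate plus GAPDH/TPI/NAD/arsenate coupling system with diaphorase/resazurin was added; resorufin fluorescence (525/598 nm) was read after 20 min.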
TbPYK inhibitor = blocks Trypanosoma brucei pyruvate kinase | Potency, µM (highest dose often 76.8 µM), most hits filed as inhibitors | 410,000 compounds, 0.12% hits | AID 624173 | TbPYK enzyme, Kinase-Glo Plus ATP luminescence, 45 min; also: nearly all actives have a fitted effect of over 50% in size
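Quantitative HTS: titrated library compounds versus trypanosomal pyruvate kinase in TEA buffer (pH 7.2) containing KCl, MgCl2, BSA and Tween-20. Reactions were initiated with ADP, 130 uM final. Kinase-Glo Plus luminescence was read after 45 min at RT.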
Shiga inhibitor = blocks Shiga toxin action in Vero cells | Vero cells, Shiga toxin protein synthesis inhibition reporter | inhibition, % at 38.7 µM | 290,000 compounds, 9.2% hits | AID 2315; in the data active = inhibition mostly above about 28%, no sharp cut-off; inactive = mostly below about 43%
LmPK inhibitor = inhibitors of Leishmania mexicana pyruvate kinase | Q27686 | purified LmPK, Kinase-Glo ATP luminescence, 1 h | AID 1721 | 290,000 compounds, 0.37% hits | Potency, µM (doses to about 57.5 µM), actives largely listed as inhibitors
Target sequence (Q27686 whole entry, looked up): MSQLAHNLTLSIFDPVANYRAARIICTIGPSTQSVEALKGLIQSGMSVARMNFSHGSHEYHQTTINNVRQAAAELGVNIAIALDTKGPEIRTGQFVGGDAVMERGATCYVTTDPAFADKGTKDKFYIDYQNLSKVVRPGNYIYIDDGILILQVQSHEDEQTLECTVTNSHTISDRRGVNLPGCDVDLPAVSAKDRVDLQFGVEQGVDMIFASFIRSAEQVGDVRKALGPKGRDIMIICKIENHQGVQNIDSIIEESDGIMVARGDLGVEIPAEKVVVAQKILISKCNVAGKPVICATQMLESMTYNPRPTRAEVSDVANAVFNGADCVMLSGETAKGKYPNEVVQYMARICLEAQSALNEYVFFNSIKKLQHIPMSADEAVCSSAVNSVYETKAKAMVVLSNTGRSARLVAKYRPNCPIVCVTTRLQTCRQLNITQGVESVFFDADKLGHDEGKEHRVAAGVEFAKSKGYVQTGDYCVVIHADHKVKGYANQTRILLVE
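Pyruvate kinase activity monitored as ATP production (luciferase luminescence). Conditions: 0.1 nM enzyme, 0.5 mM PEP, 0.1 mM ADP, 1 h, RT; normalized against uninhibited and no-enzyme wells.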
A number is an active result; – = inactive; ? = inconclusive; · = no result shown; [ ] = dose if it differs, or a comment. Shown is part of a subset that was picked to be rich in hits. Unless noted, calls follow the shape of the dose curve; as a rule, active = well fitted curve in the direction sought with a large enough effect; inconclusive = small, poorly fitted or top-dose-only effect, or another doubt; inactive = no such curve, though single readings can be large; an effect the other way counts as inactive or inconclusive.

SMILES | CHX counter | RE007 growth inh | Giardia FBPA inh | TbPYK inhibitor | Shiga inhibitor | LmPK inhibitor
Cc1cccc(C(=O)Nc2ccc3c(c2)C(=O)NC3=O)c1 | 21 | – | – | – | – | –
CN1CCN(C(=S)NC(=O)c2ccc(S(=O)(=O)N3CCOCC3)cc2)CC1 | – | – | ? | – | – | –
Fc1ccccc1/C=N/Nc1nc2ccccc2o1 | 50 | – | – | – | 79 | –
COc1ccc(-n2c(=O)c3c4c(sc3n(Cc3cc(=O)n5c(C)cccc5n3)c2=O)CCC4)c(OC)c1 | · | · | · | – | · | ·
C=CCn1c(COc2ccccc2OC)nc2ccccc21 | 8.4 | – | – | – | – | –
COC(=O)C1(C(=O)OC)C[C@H]2CON=C2[C@H]1c1ccccc1 | · | · | – | · | · | ·
CC1(C)CC(=O)c2sc(NC(=O)c3ccco3)nc2C1 | 33 | – | – | – | – | –
CN1CCN(/N=C/c2ccc(Br)cc2)CC1 | 47 | – | – | – | – | –
Cc1csc(NC(=O)c2cc(=O)[nH]c3ccccc23)n1 | – | – | – | – | – | –
COc1cccc(C(=O)Nc2ccc3nc(SCC(=O)N4CCOCC4)sc3c2)c1 | · | · | · | – | · | ·
CC(C)=CCC/C(C)=C\COc1c2ccoc2cc2oc(=O)ccc12 | · | · | – | · | · | ·
COc1ccccc1C(=O)Nc1ccc(C(=O)/C=C/c2cccs2)cc1 | 18 | – | – | – | – | –
CCOC(=O)c1cccc(NC(=O)c2cc3ccccn3n2)c1 | · | · | · | – | · | ·
Cc1ccccc1-c1cc(-c2ccccc2O)on1 | 52 | – | – | – | 76 | –
CN(C)C(=O)c1cccc(-c2cnc3c(NC=O)cc(-c4ccccc4F)cn23)c1 | · | –[18.4 µM] | · | – | · | ·
O=C1NC2(CCCCCC2)C(=O)N1Cc1ccccc1Cl | – | – | – | – | – | –
O=C(CSc1nnc(NC(=O)Nc2ccccc2)s1)Nc1cccc(F)c1 | · | · | · | – | · | ·
CC(C)NC(=O)N(C)C[C@H]1Oc2ccc(NC(=O)Nc3ccccc3)cc2C(=O)N([C@@H](C)CO)C[C@@H]1C | · | – | · | – | · | ·
CCCN1CCC(=O)N([C@H](CSc2ccc(C)cc2)c2ccccc2)CC1 | 23 | – | – | – | 46 | –
COc1ccc(-c2cc(C(=O)Nc3cc(Cl)ccc3O)no2)cc1 | 37.9 | – | – | – | 69.9 | –
CCC(=O)Nc1nnc(SCc2ccccc2F)s1 | – | – | – | – | 79 | –
O=c1c2c3c(sc2nc2n1CCCCC2)CCC3 | – | ? | – | – | – | –
Cc1ccc(C2=Nc3ccccc3N(CC(=O)Nc3ccccc3F)C(=O)C2)cc1C | · | · | · | – | · | ·
Cc1cccc2c1ncc1c(=O)n(-c3ccccc3)[nH]c12 | 29.6 | – | – | – | 90.5 | –
O=C(NCc1ccccc1)c1ccc2nc(CCc3ccccc3)oc2c1 | · | · | · | – | · | ·
SMILES | CHX counter | RE007 growth inh | Giardia FBPA inh | TbPYK inhibitor | Shiga inhibitor | LmPK inhibitor
OCCCN1CCN(CCCOc2ccccc2-c2ccccc2)CC1 | – | – | – | – | – | –
Cc1ccc(NC(=O)c2ccc3c(c2)OCCO3)cc1 | – | – | · | – | – | –
O=C(c1cnccn1)N1CCC2(CCCN(c3ccccn3)C2)CC1 | · | · | – | – | · | ·
Cc1ccc2cccc(NC(=O)c3cccc4c(Cl)cccc34)c2n1 | · | · | · | – | · | ·
Nc1c(C(=O)NC2CCCC2)c2nc3ccccc3nc2n1N | 71 | – | – | – | 43 | –
CCCc1ccc(-c2cc(NC(=O)CSc3nnc(N)s3)n(-c3ccccc3)n2)cc1 | 43 | – | – | – | 99 | –
Cc1ccc2[nH]c(=O)c3cc(C(=O)NCc4cccc(Cl)c4)sc3c2c1 | · | · | · | – | · | ·
CC(CNC(=O)c1ccc2nc(Cc3ccccc3)oc2c1)c1ccccc1 (centres undefined) | · | · | · | – | · | ·
Cc1ccc(CCNC(=O)CCSCc2ccccc2F)cc1 | · | · | · | – | · | ·
CCCCN(CCCC)S(=O)(=O)c1ccc(C(=O)Nc2nnc(COC)o2)cc1 | – | – | – | – | – | –
N#Cc1cccc(CS(=O)(=O)c2nc3ccccc3s2)c1 | · | · | – | · | · | ·
COc1ccccc1-c1nc(-c2ccccn2)no1 | – | ? | – | ? | – | 4.47µM
COc1ccc(Br)c2c1-c1nc(NC(=O)c3ccccc3SC)sc1C2 | · | · | · | – | · | ·
CC(C)N1CCC1(C)C(=O)Nc1cc(-c2ccccc2)nn1C (centres undefined) | · | –[18.4 µM] | · | – | · | ·
O=C(Nc1ccc2oc(-c3cccc4c(Br)cccc34)nc2c1)c1ccc(F)cc1 | · | · | · | – | · | ·
CCCc1cc(=O)[nH]c(SCC(=O)Nc2cc(S(=O)(=O)N(CC)c3ccccc3)ccc2Cl)n1 | · | – | · | – | · | ·
O=C(CSc1nc2ccccc2[nH]1)c1ccc2c(c1)OCO2 | 57.2 | – | – | – | 91.0 | –
CC(=O)N1CCC[C@@]2(CCN(C(c3ccccc3)c3ccccc3)C2)C1 | · | · | – | – | · | ·
C=Cc1ccc(Cn2c(C(=O)O)c(CNCc3cc(OC)ccc3OC)c3ccc(C)cc32)cc1 | · | · | · | – | · | ·
CC1CN(CCCOc2ccccc2[N+](=O)[O-])CC(C)O1 (centres undefined) | – | – | ? | – | – | –
CC(=O)c1ccc(NC(=O)CSc2nnc(N)s2)cc1 | · | · | · | – | · | ·
CC(C)NC(=S)Nc1ccc(Oc2ccccc2)cc1 | – | – | – | – | 29 | –
CC(=O)N1N=C2/C(=C/c3ccccc3)CCCC2C1c1ccccc1 (centres undefined) | 48 | – | – | – | 72 | –
CC1(C(=O)NS(=O)(=O)Cc2ccccc2)CCN1C(=O)C1(c2ccc(Cl)cc2)CCC1 (centres undefined) | · | – | · | – | · | ·
Cc1ccc(/C=C(\C#N)C(=O)Nc2cccc(Br)c2)o1 | · | · | · | – | · | ·
SMILES | CHX counter | RE007 growth inh | Giardia FBPA inh | TbPYK inhibitor | Shiga inhibitor | LmPK inhibitor
CCCC(=O)Nc1nc2ccc(NC(=O)c3ccccc3F)cc2s1 | 21 | – | – | – | 47 | –
CCOc1ccc(/C=C/c2nc(C#N)c(Nc3ccc(OC)cc3)o2)cc1 | · | · | · | – | · | ·
COc1cccc2cc(-c3nc4ccccc4[nH]3)c(=O)oc12 | 32 | – | – | – | · | –
O=C(/C=C/c1cnc2ccccc2n1)NC12CC3CC(CC(C3)C1)C2 | 54 | – | – | – | 136 | –
Cc1cccc(NC(=O)Cc2c(F)cccc2Cl)n1 | 28.2 | – | – | – | 112.4 | –
COC(=O)C1CCN(C(=O)c2ccc(OC)c(S(=O)(=O)N3CCCc4ccccc43)c2)CC1 | · | – | · | – | · | ·
COc1ccc(/C=N/Nc2ncnc(Cl)c2N)cc1OC | 14 | · | – | – | – | –
